Only some compounds are listed: those with a hit (about 1.3% of all), similar ones and a draw of the others.
12-LOX inh: inhibitors of human 12S-lipoxygenase ALOX12; P18054; 1.1% of 580,000 active; AID 1671190; Potency, µM (titrated, usually from 108 µM), inactives show at the top dose activity change, negative = inhibition, usual class: inhibitors; purified 12hLO, xylenol orange hydroperoxide absorbance; note: % is set by controls: 0 for no effect and ±100 for the full control effect
Target sequence (P18054 whole entry, looked up): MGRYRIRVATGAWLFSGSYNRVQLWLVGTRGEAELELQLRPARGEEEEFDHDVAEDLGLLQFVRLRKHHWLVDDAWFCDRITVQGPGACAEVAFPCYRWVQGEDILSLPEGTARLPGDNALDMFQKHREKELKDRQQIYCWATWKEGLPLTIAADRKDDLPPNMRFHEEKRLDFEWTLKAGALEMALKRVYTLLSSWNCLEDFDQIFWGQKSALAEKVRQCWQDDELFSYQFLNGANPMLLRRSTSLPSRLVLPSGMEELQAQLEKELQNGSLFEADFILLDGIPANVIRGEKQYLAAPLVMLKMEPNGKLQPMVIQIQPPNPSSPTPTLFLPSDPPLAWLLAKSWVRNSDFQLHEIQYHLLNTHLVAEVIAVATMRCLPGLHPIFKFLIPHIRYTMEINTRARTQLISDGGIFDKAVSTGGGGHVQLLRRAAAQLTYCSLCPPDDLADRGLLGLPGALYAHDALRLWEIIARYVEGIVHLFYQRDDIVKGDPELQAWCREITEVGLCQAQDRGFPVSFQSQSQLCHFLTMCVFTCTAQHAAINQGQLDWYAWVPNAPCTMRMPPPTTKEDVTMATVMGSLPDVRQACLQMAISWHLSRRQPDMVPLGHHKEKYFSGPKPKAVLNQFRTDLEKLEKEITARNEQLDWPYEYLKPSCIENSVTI
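Purified human 12hLO (150 nM final) in 25 mM Hepes, 0.01% Triton X-100, pH 7.0 was preincubated 15 min at room temperature with compound. Then 40 uM arachidonic acid was added, 30 min. Hydroperoxide was read by Fe-XO absorbance ratio 573/405 nm.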
USP1-UAF1 inh: blocks the human USP1/UAF1 deubiquitinase complex; 0.23% of 390,000 active; recombinant USP1/UAF1, Ub-Rhodamine cleavage fluorescence; Potency, µM (titrated, usually from 57.1 µM), for the others: top-dose activity change, negative = inhibition, most hits filed as inhibitors; note: % is set by controls: 0 for no effect and ±100 for the full control effect; nearly all actives have a fitted effect of over 60% in size
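USP1/UAF1 complex (1 nM) preincubated 15 min at room temperature with compound, then Ub-Rho substrate (150 nM final) added. Kinetic fluorescence at 480/540 nm over 6 reads at 60 s intervals; 50 mM HEPES pH 7.8, 0.5 mM EDTA, 0.1 mg/ml BSA, 1 mM TCEP, 0.01% Tween-20.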
EPAC2 agonist: activates human EPAC2 exchange factor; Q8WZA2; EPAC2 activation, biochemical qHTS; response scale: 100% = 6.5 mM cAMP response; Potency, µM (series often up to 154 µM), for the others: at the highest dose activation, usual class: activators; 0.079% of 360,000 active; AID 720711; note: nearly all actives have a fitted effect of over 50% in size
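Nucleotide exchange monitored as fluorescence drop when BODIPY-GDP leaves Rap1B. Reaction: 100 nM EPAC2, 250 nM RAP1B-BODIPY-GDP, 50 uM GDP, room temperature, kinetic read over 30 min. Activity expressed relative to 6.5 mM cAMP.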
EPAC1 antag: blocks human EPAC1 exchange factor. EPAC1 GEF assay, Rap1b-BODIPY-GDP exchange fluorescence. Potency, µM (top dose mostly 115 µM), without a hit: top-dose activity change, negative = inhibition, most hits filed as inhibitors. 0.14% of 360,000 active. AID 720709;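 note: plate controls were vehicle for no effect and positive control for full effect; nearly all actives have a fitted effect of over 50% in size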
EPAC1 agonist: EPAC1 (human) agonism; O95398; EPAC1 agonist qHTS, biochemical assay; response scale: 100% = response to 6.5 mM cAMP; Potency, µM (top dose mostly 154 µM), for the others: top-dose activation, usual class: activators; 0.073% of 360,000 active; AID 720707; note: nearly all actives have a fitted effect of over 60% in size
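Compounds were pinned as a concentration titration into mixtures of EPAC1 (100 nM), BODIPY-GDP-loaded Rap1B (250 nM) and GDP (50 uM). After 5 min at room temperature, fluorescence was followed for 30 min; activity was scaled to 6.5 mM cAMP.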
EPAC2 antag: blocks human EPAC2 exchange factor; EPAC2 GEF exchange of Rap1B-BODIPY-GDP, fluorescence; Potency, µM (highest dose often 114 µM), without a hit: at the highest dose activity, negative = inhibition, actives largely listed as inhibitors; 0.18% of 360,000 active; note: % is set by controls: 0 for no effect and ±100 for the full control effect; nearly all actives have a fitted effect of over 45% in size
Starred values were filed as active, the others as inactive; ? = inconclusive; nt = no result given; [ ] = remark or other dose. Calls come from the whole dose curve; as a rule, active = well fitted curve in the direction sought with a large enough effect; inconclusive = small, poorly fitted or top-dose-only effect, or another doubt; inactive = no such curve, though single readings can be large; an effect the other way counts as inactive or inconclusive. Potency is the fitted concentration of half-maximal effect.

SMILES | 12-LOX inh | USP1-UAF1 inh | EPAC2 agonist | EPAC1 antag | EPAC1 agonist | EPAC2 antag
CC(Nc1ncccc1[N+](=O)[O-])c1ccc(Cl)cc1Cl (centres undefined) | -9% | nt | nt | nt | nt | nt
Cc1cccc(C(=O)NC(=S)NNC(=O)c2ccccc2Cl)c1 | 40µM* | -20% | -6% | 3% | -14% | 5%
CCC1CCCCN1CCCNC(=O)c1ccc(CS(=O)(=O)Cc2ccccc2F)o1 (centres undefined) | 77% | 2% | -1% | -5% | 6% | 22µM*
CC1=Nc2cc(C(=O)O)ccc2Sc2ccc(Br)cc21 | 45µM* | -29% | 9% | -3% | -2% | ?
NC(=S)NN=C1CCC(C2CCCCC2)CC1 (centres undefined) | 35µM* | -18% | 7% | -22% | -1% | -1%
COc1ccc(S(=O)(=O)N2CCN(Cc3cc(OC)c(OC)c(OC)c3)CC2)cc1 | 0.71µM* | -13% | -5% | -1% | 5% | -2%
CCn1c(C)nc2cc(C(=O)NNS(=O)(=O)c3ccccc3F)ccc21 | 4.5µM* | -23% | -4% | 0% | 0% | -1%
O=C(c1ccccc1)c1cc(Cl)ccc1N1C(=O)C=CC1=O | 7.9µM* | -6% | -3% | -3% | 5% | -7%
O=C1OC(c2ccccc2)(c2cc(Br)ccc2O)c2ccccc21 (centres undefined) | 45µM* | -14% | 15% | -16% | 11% | -27%
CCCCNC(=S)N/N=C/C1=CCC2CC1C2(C)C (centres undefined) | ? | -15% | 10% | -9% | -1% | -25%
Cc1ccccc1-c1cc(=O)c2cc(NC(=O)c3ccncc3)ccc2o1 | -1% | nt | nt | nt | nt | nt
CCCCn1c(-c2csc3ccccc23)n[nH]c1=S | ? | -10% | -4% | -12% | 1% | 0%
COc1ccc(-c2cc3ccc(OCC=C(C)C)cc3oc2=O)c(OC)c1 | 14% | nt | nt | nt | nt | nt
S=c1[nH]nc(-c2ccc(Cl)cc2Cl)n1-c1ccc(Cl)cc1 | 13µM* | -14% | 1% | -30% | -1% | -4%
CN1CCN(c2ccc(NC(=O)c3cccc(S(=O)(=O)NCc4ccco4)c3)cc2)CC1 | 18% | nt | nt | nt | nt | nt
O=C(NCc1ccccc1)c1ccc(-c2csc(C3CC3)n2)cc1 | -9% | nt | nt | nt | nt | nt
Fc1ccc(CN2CCOC[C@H]2c2ncc(-c3cccc(Cl)c3)[nH]2)cc1 | -1%[176 µM] | nt | nt | nt | nt | nt
CC(=O)Oc1ccc(CC(=O)Nc2ccc(O)c(-c3nc4ccccc4o3)c2)cc1 | 53% | nt | nt | nt | nt | nt
Cc1ccc([C@H]2Nc3ccc(S(=O)(=O)Nc4cccc(Cl)c4C)cc3[C@H]3C=CC[C@H]32)cc1 | 40µM* | 21% | nt | nt | nt | nt
COc1ccccc1CN(C)Cc1ccccc1C | -9% | nt | nt | nt | nt | nt
COc1ccc(C(C(=O)NC2CCCCC2)n2c(=O)c(-c3ccco3)nc3ccccc32)cc1 (centres undefined) | ? | nt | 7% | -3% | 6% | 4%
COc1cc(C(=O)NNC(=S)NC(=O)c2ccccc2C)cc(OC)c1OC | -20% | -19% | -4% | -12% | 3% | 0%
O=C(Nc1cccc(Cl)c1)c1ccncc1 | -14% | -20% | 5% | 11% | -8% | 7%
Cc1ccc(NS(=O)(=O)c2cc([N+](=O)[O-])ccc2N/N=C/c2ccc(N(c3ccccc3)c3ccccc3)cc2)c(C)c1 | 39% | nt | nt | nt | nt | nt
COCCCNC(=O)C(C#N)c1nc2ccccc2nc1N1CCN(Cc2ccccc2)CC1 (centres undefined) | ? | -8% | -48% | 7% | 1% | 79µM*
SMILES | 12-LOX inh | USP1-UAF1 inh | EPAC2 agonist | EPAC1 antag | EPAC1 agonist | EPAC2 antag
CC(/C=C1\SC(=S)N(NC(=O)c2ccc(C)cc2)C1=O)=C\c1ccccc1 | nt | -8% | 10% | -5% | -4% | -9%
O=C(/C=C/c1ccc(O)c(O)c1)c1ccc(S(=O)(=O)N2CCCCCC2)cc1 | 22µM* | -23% | -1% | -14% | -2% | 0%
Cc1cn2nc(C(=O)Nc3ccc(C(=O)NCCc4cccs4)cc3)cc2c(=O)[nH]1 | 2% | nt | nt | nt | nt | nt
COc1ccc(/C=C2/SC(=S)N(NS(=O)(=O)c3ccccc3)C2=O)cc1 | ? | -14% | 7% | ? | -9% | ?
O=S1(=O)CC(N2CCN(CCO)CC2)CN1Cc1cn(Cc2cccc(C(F)(F)F)c2)nn1 (centres undefined) | 25µM* | nt | -1% | 2% | 6% | 7%
NC(=S)N/N=C1/CCSc2ccc3ccccc3c21 | 20µM* | -10% | 3% | -27% | -1% | -12%
O=C1C2CC=C(Cl)CC2C(=O)N1CCc1c[nH]c2ccccc12 (centres undefined) | -16% | -9% | 10% | -2% | 5% | -5%
CSCCC(NC(=O)c1ccc(Cl)cc1)C(=O)OCC(=O)Nc1ccc(C#N)cc1 (centres undefined) | 32µM* | -7% | 15% | -22% | 2% | -1%
O=C(Nc1ccncc1)c1ccc(COc2cc(Cl)ccc2Cl)cc1 | 26% | nt | nt | nt | nt | nt
COc1ccc(NS(=O)(=O)c2ccc(NC(=S)NC(=O)c3cccc(F)c3)cc2)nn1 | 40µM* | -13% | 0% | -3% | 7% | 6%
C=CCNC(=O)N[C@H]1CO[C@H]2[C@@H]1OC[C@@H]2Nc1nccc(-c2ccc(OC)cc2)n1 | 85%[176 µM] | nt | nt | nt | nt | nt
O=C1CCCC2=C1C(c1ccc(Br)cc1)c1c([nH]c(=S)[nH]c1=O)N2 (centres undefined) | ? | -19% | -2% | 10% | 1% | 11%
Cc1noc(C)c1-c1nccc(NCCN2CCOCC2)n1 | 32µM* | nt | nt | nt | nt | nt
CN(Cc1ccccc1)S(=O)(=O)c1ccc(NC(=S)NC(=O)C2CCCCC2)cc1 | 18µM* | -26% | 9% | ? | 0% | -12%
O=C(Cc1ccc(F)cc1)N1CCCC(c2nn(-c3ccccc3)c(=O)[nH]2)C1 (centres undefined) | 20% | nt | nt | nt | nt | nt
Cc1ccc(C(=O)c2coc3c2C(=O)C(=O)c2ccccc2-3)cc1 | ? | -18% | 5% | 8% | 9% | 1%
O=C(NCCC(c1ccccc1)c1ccccc1)NNc1ccccn1 | 22µM* | nt | nt | nt | nt | nt
CCOc1ccc(C(=O)Nc2cccc(-c3nnc4n3CCCC4)c2)cc1 | 8% | nt | nt | nt | nt | nt
C=CCn1c(N2CCN(Cc3ccc(Cl)cc3)CC2)nc2c1c(=O)[nH]c(=O)n2C | -13% | nt | nt | nt | nt | nt
COc1ccc(C(=O)NC(=S)NNC(=O)c2ccccc2C)cc1 | 45µM* | -12% | 3% | -16% | -3% | 5%
Cc1ccc(C)c(NC(=S)N/N=C2/CCCCc3ccccc32)c1 | 50µM* | -12% | -6% | -11% | 12% | 2%
CCn1c(=O)c2c(n3c(=S)[nH]nc13)-c1ccccc1CC21CCCCC1 | 14µM* | -30% | -2% | -8% | -4% | -6%
COCCn1c(COc2ccccc2-c2ccccc2)n[nH]c1=S | 28µM* | nt | nt | nt | nt | nt

Source: PubChem BioAssay
